The panel holds about 83,000 compounds, 20% with a hit somewhere; the sample as a whole holds those more often.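 Testing used 96-well plates and a 48-hour single-concentration exposure. Example: -40 means 40% of the starting cells died.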 Values without a mark were called inactive. Active and inactive are the calls of the source. How the source made its calls: active means growth percent below 10; inactive means the rest.
Tests used:
Assay in all cases: NCI-60 one-dose screen, 48 h (100 = growth as untreated, 0 = no growth, -100 = all killed)
Conditions in all cases: 10 µM unless noted
SK-MEL-2 melanoma = system: SK-MEL-2 melanoma
EKVX NSCLC = system: EKVX NSCLC
SN12C renal = system: SN12C renal
UO-31 renal = system: UO-31 renal
TK-10 renal = system: TK-10 renal
ACHN renal = system: ACHN renal
CAKI-1 renal = system: CAKI-1 renal
A498 renal = system: A498 renal
CCRF-CEM leukemia = system: CCRF-CEM leukemia
MOLT-4 leukemia = system: MOLT-4 leukemia

| Compound | growth (SK-MEL-2 melanoma) | growth (EKVX NSCLC) | growth (SN12C renal) | growth (UO-31 renal) | growth (TK-10 renal) | growth (ACHN renal) | growth (CAKI-1 renal) | growth (A498 renal) | growth (CCRF-CEM leukemia) | growth (MOLT-4 leukemia) |
| --- | --- | --- | --- | --- | --- | --- | --- | --- | --- | --- |
| CN1CCN(c2ccc(Nc3nc(NCCCNS(=O)(=O)c4cccc(F)c4)c4sccc4n3)cc2)CC1 | 96.8% | 83.3% | 67.4% | 54.2% | 91.6% | 7.69% (active) | 17.9% | 67.6% | 19.2% | 13.3% |
| O=C(CN1CCN(c2cc(=O)[nH]c3ccc(F)cc23)CC1)N(c1ccccc1)c1ccccc1 | 106% | 96.8% | 97.1% | 90.3% | 98.7% | 105% | 95.1% | 83.7% | 102% | 99.5% |
| Cc1ccc2c(n1)C(=O)C(Cl)=C(Nc1ccc(C(=O)OC(C)(C)C)cc1)C2=O | 116% [9.25 µM] | 76.5% [9.25 µM] | 88% [9.25 µM] | 46.4% [9.25 µM] | 83.9% [9.25 µM] | -21.5% [9.25 µM] (active) | -34.8% [9.25 µM] (active) | 110% [9.25 µM] | -23.2% [9.25 µM] (active) | -6.96% [9.25 µM] (active) |
| Cn1cc(-c2nnc(N)nc2-c2c[nH]c3ccc(F)cc23)c2cc(Br)ccc21 | 11.8% | 27.7% | 38.1% | 41.3% | 61.5% | 40.6% | 28% | 3.05% (active) | -4.24% (active) | -21.3% (active) |
| C#Cc1nc(/C=C\CCCCCCC(=O)NO)cs1 | 92.1% | 82.9% | 80.9% | -76.2% (active) | 42% | 11.3% | -20.2% (active) | 34.2% | -40.5% (active) | -24.6% (active) |
| Cn1cc(-c2cc3ncnc(Nc4ccc(CC(=O)Nc5nc(C(C)(C)C)cs5)cc4)c3s2)cn1 | 36.5% | 48% | 23.6% | 31.6% | 44.7% | 18.6% | 7.53% (active) | -4.34% (active) | 23.1% | 16% |
| CN1CCN(Cc2ccc(NC(=O)c3cncc(C#Cc4cnc5ccc(OCCCS(C)(=O)=O)nn45)c3)cc2C(F)(F)F)CC1 | -82% (active) | -10.7% (active) | -15.8% (active) | -12.9% (active) | -6.6% (active) | -16.1% (active) | -14% (active) | -90.9% (active) | 6.43% (active) | 2.88% (active) |
| C#C[C@]1(O)CC[C@H]2[C@@H]3CC=C4c5sc(Nc6cc(Cl)ccc6OC)nc5CC[C@]4(C)[C@H]3CC[C@@]21C | 1.15% (active) | 22.3% | 53.7% | 16.1% | 48.4% | 32.1% | -4.8% (active) | -2.08% (active) | 8.93% (active) | 1.34% (active) |
| Cn1c2nc3ccccc3c-2cc2ccccc21 | 105% | 42.5% | 33.7% | 13.9% | 103% | 21.2% | 18.9% | 21.3% | 50.8% | 21.5% |
| N#Cc1nc(-c2ccccc2)oc1N1CCC(C2(C(F)(F)F)N=N2)CC1 | 97.8% | 92.1% | 119% | 82% | 116% | 102% | 84.8% | 85.4% | 102% | 101% |
| O=C(N/N=C/c1cc2ccccc2nc1Cl)c1cc(-c2nc3ccccc3[nH]2)nc2ccccc12 | 82.8% | 93.5% | 99.9% | 70.7% | 91.7% | 89% | 71.6% | 54.6% | 87.8% | 82.2% |
| COc1cc(/C=C2/C(=O)Nc3ccc(Cl)cc32)ccc1OCc1ccc(Cl)cc1 | 107% | 88.5% | 88.9% | 74.3% | 129% | 52.7% | 83.3% | 93.4% | 69.5% | 76.7% |
| CSc1ccc(C(=NNS(=O)(=O)c2ccc(C)cc2)c2ccc(Cl)cc2)cc1 | 95.9% | 98.2% | 92.7% | 81.8% | 104% | 105% | 86.2% | 96.5% | 97.7% | 98.6% |
| NC(N)=NS(=O)(=O)c1ccc(N=Nc2c(N)nn(-c3ccc([N+](=O)[O-])cc3[N+](=O)[O-])c2N)cc1 | 106% | 99% | 101% | 82.5% | 120% | 101% | 90.5% | 94.5% | 97.7% | 99.4% |
| Cn1ncc2ncc(-c3ccc4ncc(C#N)c(N5CCc6cc(F)c(Cl)cc65)c4c3)cc21 | 47.6% | 11.3% | 30.3% | 3.14% (active) | 63.2% | 17% | 13.6% | 2.55% (active) | 28.4% | 12.6% |
| COc1ccc(/C=N/NC(=O)c2c(N)nn(C)c2Nc2ccccc2)cc1Oc1ccccc1 | 101% | 88.1% | 95.5% | 71.7% | 102% | 95.8% | 86.6% | 98.6% | 94.3% | 90.4% |
| N#Cc1c(-c2cccs2)cc(-c2cnccn2)nc1SCC(=O)N/N=C/c1ccccc1 | 103% | 56.2% | 45.5% | 75.8% | -14.7% (active) | 56.9% | 48.2% | 87.8% | 62.6% | 71.8% |
| O=C(/C=C/c1csc(Br)n1)NO | 37.6% | 37.5% | 68.7% | 15.5% | -9.31% (active) | 8.2% (active) | 15.9% | -5.59% (active) | 21.2% | 9.51% (active) |
| CNc1sc(S(=O)(=O)NC)nc1S(=O)(=O)c1ccc(C)cc1 | 103% | 95.2% | 101% | 77.7% | 95.5% | 101% | 91.9% | 93.1% | 104% | 100% |
| CCOP(=O)(OCC)OC[C@]12CCC(C)(C)CC1C1=CC[C@@H]3[C@@]4(C)CCCNC(C)(C)[C@@H]4CC[C@@]3(C)[C@]1(C)CC2 (stereo not given in full) | 121% | 69.7% | 80.8% | 58.2% | 90.4% | 83.5% | 53.7% | 85.2% | 28.1% | 2.26% (active) |
| CC(C)=CCC[C@](C)(O)[C@H]1CC[C@]2(C)[C@@H]1CC[C@@H]1[C@@]3(C)CC[C@H](N)C(C)(C)[C@@H]3CC[C@]12C | 109% | 73.4% | 96.1% | 77.1% | 127% | 91.7% | 67.8% | 106% | 0.154% (active) | 4.46% (active) |
| C#C[C@]1(O)CC[C@H]2[C@@H]3CC=C4c5sc(N6CCN(C)CC6)nc5CC[C@]4(C)[C@H]3CC[C@@]21C | 36.8% | 68.5% | 76.6% | 77.2% | 100% | 47.2% | 54.2% | 86% | -8.52% (active) | 1.27% (active) |
| O=C(CSc1nnc(-c2cccs2)n1-c1ccccc1)Nc1ccccc1F | 95.8% | 94.6% | 99.1% | 77.4% | 110% | 92.5% | 55.6% | 79.9% | 76.9% | 72% |
| O=C1[C@@H]2Cc3c([nH]c4ccccc34)[C@@H](c3ccc(Cl)cc3)N2C(=O)CN1C1CCN(Cc2c(F)cccc2F)CC1 | 67.6% | 40.1% | 38.5% | 24.2% | 52.5% | 28% | 24.6% | 60% | 19.8% | 8.27% (active) |

Reference: PubChem BioAssay (NCI)
